Where “and” joins values, the source holds several entries; their conditions need not be identical. Identical values can stand only once. Records with an inconclusive call do not appear. The source holds several records for some structures; these can differ, active in one and inactive in another. Calls of active or inactive are those of the source. Calls come from the whole dose curve; as a rule, active = well fitted curve in the direction sought with a large enough effect in the repeat runs; inconclusive = weak or mixed curves; inactive = no such curve, though single readings can be large; an effect the other way counts as inactive or inconclusive.

Test [1] deals with Cytochrome P450 2C19 (Homo sapiens) (UniProt P33261). Briefly: Cytochrome P450 Family 2 Subfamily C Member 19 (CYP2C19) small molecule antagonists: luciferase reporter qHTS assay (AID 1671197). Note: nearly all actives have a fitted effect of over 65% in size. The gist of the method:
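CYP2C19 P450-Glo, 1536-well qHTS. Cpd + enzyme/proluciferin substrate 10 min RT; + NADPH regen, 37C 1 h; stop with luciferin detection reagent, 20 min RT, luminescence (RLU). Pos ctrl ketoconazole.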
On the technique in general: Reporter assays use an easily measured gene product as a stand-in for the process of interest.

Test [2] has as its target Cytochrome P450 2C9 (Homo sapiens) (UniProt P11712). The experiment in a line: Cytochrome P450 Family 2 Subfamily C Member 9 (CYP2C9) small molecule antagonists: luciferase reporter qHTS assay (AID 1671198). Note: nearly all actives have a fitted effect of over 50% in size. In a few lines:
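CYP2C9 activity was measured with a P450-Glo proluciferin substrate. Enzyme–substrate mix was held with compound for 10 min at room temperature, then NADPH regeneration solution was added for 1 h at 37C. Luciferin product was read as luminescence.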

For test [3], the target named is Cytochrome P450 1A2 (Homo sapiens) (UniProt P05177). Briefly: Cytochrome P450 Family 1 Subfamily A Member 2 (CYP1A2) small molecule antagonists: luciferase reporter qHTS assay (AID 1671199). Note: nearly all actives have a fitted effect of over 50% in size. In a few lines: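 Human CYP1A2 activity measured with a P450-Glo proluciferin substrate; compounds in DMSO preincubated 10 min at room temperature with enzyme-substrate mix, then NADPH regeneration system added for 1 h. Luciferin detection reagent, 20 min, luminescence read.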
Chain of Cytochrome P450 1A2 (Homo sapiens) (P05177 whole entry, looked up): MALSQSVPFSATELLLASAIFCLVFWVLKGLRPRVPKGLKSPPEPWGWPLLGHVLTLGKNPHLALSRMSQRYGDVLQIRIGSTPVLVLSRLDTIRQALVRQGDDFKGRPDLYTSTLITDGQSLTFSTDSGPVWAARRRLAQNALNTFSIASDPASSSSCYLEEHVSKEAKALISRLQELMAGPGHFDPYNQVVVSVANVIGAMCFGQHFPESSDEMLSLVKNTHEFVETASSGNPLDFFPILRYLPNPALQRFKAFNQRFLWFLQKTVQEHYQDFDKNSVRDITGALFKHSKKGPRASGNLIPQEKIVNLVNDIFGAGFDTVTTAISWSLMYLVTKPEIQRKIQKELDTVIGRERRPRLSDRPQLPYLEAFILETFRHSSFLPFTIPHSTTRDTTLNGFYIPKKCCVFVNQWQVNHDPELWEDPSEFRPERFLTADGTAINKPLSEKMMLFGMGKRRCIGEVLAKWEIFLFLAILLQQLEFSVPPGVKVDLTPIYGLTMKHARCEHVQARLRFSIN

Test [4] addresses Voltage-gated inwardly rectifying potassium channel KCNH2 (Homo sapiens) (UniProt Q12809). The experiment in a line: Human Ether-a-go-go-Related Gene (hERG) channel small molecule antagonists: fluorescence cell-based qHTS assay (AID 1671200). Note: nearly all actives have a fitted effect of over 50% in size. In a few lines: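 Kinetic two-minute fluorescence traces, sampled at 1 s, were collected following thallium stimulus of U2OS cells (1000 per well) that had been cultured overnight at 37 C and loaded with FluxOR II.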
Background: hERG is a cardiac potassium channel; its block is linked to QT prolongation.

Test [5] has as its target Cytochrome P450 3A4 (Homo sapiens) (UniProt P08684). Briefly: Cytochrome P450 Family 3 Subfamily A Member 4 (CYP3A4) small molecule antagonists: luciferase reporter qHTS assay (AID 1671201). Note: nearly all actives have a fitted effect of over 50% in size. In a few lines: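 Proluciferin-to-luciferin conversion by CYP3A4, NADPH-regenerated, 1 h RT; luminescence read as RLU. Ketoconazole as control.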
Potency is the fitted concentration of half-maximal effect.

Chain of Cytochrome P450 2C19 (Homo sapiens) (P33261 whole entry, looked up): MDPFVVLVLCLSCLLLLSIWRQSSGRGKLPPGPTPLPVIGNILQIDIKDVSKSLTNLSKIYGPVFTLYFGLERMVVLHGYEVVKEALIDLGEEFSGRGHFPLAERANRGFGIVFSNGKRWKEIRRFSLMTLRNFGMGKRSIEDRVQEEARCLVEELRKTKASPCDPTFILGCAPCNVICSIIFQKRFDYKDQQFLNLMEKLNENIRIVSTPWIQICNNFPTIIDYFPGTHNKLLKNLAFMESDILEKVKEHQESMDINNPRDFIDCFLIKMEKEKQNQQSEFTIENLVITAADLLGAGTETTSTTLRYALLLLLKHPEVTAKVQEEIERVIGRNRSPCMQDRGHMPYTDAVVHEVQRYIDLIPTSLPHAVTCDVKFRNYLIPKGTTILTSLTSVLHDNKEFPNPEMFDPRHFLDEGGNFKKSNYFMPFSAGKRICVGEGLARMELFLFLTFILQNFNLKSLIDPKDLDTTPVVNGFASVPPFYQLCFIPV
Chain of Cytochrome P450 3A4 (Homo sapiens) (P08684 whole entry, looked up): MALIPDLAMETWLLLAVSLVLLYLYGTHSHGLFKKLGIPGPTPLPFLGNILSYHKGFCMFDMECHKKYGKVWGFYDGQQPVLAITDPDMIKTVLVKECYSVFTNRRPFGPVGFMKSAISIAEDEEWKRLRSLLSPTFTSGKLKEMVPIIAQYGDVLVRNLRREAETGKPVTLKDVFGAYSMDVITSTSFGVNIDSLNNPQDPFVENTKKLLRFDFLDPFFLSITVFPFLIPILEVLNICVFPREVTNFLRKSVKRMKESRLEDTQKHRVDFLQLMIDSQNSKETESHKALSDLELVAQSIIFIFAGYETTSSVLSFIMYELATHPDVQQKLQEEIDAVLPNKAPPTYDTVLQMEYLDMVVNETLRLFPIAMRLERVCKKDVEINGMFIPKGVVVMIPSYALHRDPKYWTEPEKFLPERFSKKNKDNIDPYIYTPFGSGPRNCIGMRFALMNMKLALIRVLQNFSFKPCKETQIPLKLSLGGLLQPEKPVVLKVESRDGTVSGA
Chain of Voltage-gated inwardly rectifying potassium channel KCNH2 (Homo sapiens) (Q12809 whole entry, looked up): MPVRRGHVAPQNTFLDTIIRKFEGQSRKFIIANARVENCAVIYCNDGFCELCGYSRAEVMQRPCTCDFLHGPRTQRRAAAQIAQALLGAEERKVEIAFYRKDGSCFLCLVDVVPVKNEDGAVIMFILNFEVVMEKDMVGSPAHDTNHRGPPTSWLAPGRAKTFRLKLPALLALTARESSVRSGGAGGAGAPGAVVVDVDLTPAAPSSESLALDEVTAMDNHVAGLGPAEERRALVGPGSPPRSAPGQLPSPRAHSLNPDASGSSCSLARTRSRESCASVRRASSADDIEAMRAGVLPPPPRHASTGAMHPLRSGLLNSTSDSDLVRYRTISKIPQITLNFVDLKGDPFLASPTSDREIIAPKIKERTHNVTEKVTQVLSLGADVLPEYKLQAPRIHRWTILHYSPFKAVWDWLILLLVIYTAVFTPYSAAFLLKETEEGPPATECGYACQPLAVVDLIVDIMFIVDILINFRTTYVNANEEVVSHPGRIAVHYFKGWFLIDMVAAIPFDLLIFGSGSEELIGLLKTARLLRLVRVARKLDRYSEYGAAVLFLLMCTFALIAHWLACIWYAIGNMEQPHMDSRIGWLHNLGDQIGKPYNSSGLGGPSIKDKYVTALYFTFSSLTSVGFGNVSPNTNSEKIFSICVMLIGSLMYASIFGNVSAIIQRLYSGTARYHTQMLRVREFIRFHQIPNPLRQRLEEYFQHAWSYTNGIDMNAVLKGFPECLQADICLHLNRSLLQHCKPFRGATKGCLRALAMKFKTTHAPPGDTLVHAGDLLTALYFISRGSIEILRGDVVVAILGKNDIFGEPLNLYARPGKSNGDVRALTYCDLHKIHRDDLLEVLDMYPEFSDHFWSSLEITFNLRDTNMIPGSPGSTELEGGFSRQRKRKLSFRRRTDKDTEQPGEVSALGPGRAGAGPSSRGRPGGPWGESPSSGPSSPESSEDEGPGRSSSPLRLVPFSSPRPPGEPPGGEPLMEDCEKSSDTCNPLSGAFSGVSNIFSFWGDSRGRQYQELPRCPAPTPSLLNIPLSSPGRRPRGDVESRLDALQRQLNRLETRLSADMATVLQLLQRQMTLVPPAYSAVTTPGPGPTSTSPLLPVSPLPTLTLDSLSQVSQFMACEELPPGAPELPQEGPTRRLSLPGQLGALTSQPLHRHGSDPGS
Chain of Cytochrome P450 2C9 (Homo sapiens) (P11712 whole entry, looked up): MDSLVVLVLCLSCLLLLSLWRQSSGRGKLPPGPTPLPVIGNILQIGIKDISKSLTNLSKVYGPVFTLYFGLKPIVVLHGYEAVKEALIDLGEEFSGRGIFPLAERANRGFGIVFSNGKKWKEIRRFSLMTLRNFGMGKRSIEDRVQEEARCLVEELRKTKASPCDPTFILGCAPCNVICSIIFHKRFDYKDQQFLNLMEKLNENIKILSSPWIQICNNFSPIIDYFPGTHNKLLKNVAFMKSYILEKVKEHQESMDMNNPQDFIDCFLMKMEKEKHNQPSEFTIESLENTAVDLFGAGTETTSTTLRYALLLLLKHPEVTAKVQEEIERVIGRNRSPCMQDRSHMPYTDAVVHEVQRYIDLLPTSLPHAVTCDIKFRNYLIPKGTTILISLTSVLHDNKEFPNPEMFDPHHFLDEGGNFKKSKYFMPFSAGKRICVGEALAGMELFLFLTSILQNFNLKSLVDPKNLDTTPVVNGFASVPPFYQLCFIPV

In the case of `COc1ccc([N+](=O)[O-])cc1N`, the Potency is 35.7 µM (active) and 79.6 µM (active) in test [1]; 40.1 µM (active) and 63.3 µM (active) in test [2]; 22.5 µM (active) and 31.7 µM (active) in test [3]; 35.7 µM (active) and 35.6 µM (active) in test [5]. The Potency entry in test [4] is “inactive”.
For the molecule `C[Si]1(C)O[Si](C)(C)O[Si](C)(C)O[Si](C)(C)O1`, the Potency entry in test [1], in test [2], in test [3], in test [4] and in test [5] was “inactive” in each case.
For the molecule `CNC(=S)N(C)C`, the Potency entry in test [1], in test [2], in test [3] and in test [4] was “inactive” throughout.
Take `OC1C(O)C(O)C(O)C(O)C1O` (configuration not stated): the Potency entry in test [1], in test [2], in test [3] and in test [4] was “inactive” throughout.
As for `CC(CCl)OP(=O)(OC(C)CCl)OC(C)CCl` (configuration not stated), the Potency in test [1] is 35.7 µM (active) and 21.1 µM (active); in test [3] it was 28.3 µM (active) and 14.9 µM (active). Further, in test [4], the Potency entry is “inactive”.
For `CC(=O)Oc1ccc(C)cc1`, the Potency entry in test [1], in test [3] and in test [4] was “inactive” each time.
In the case of `CCO[Si](CCCN)(OCC)OCC`, the Potency entry in test [1], in test [2], in test [3], in test [4] and in test [5] was “inactive” in each case.
`CC(=O)OCCOC(C)=O`: the Potency entry in test [1], in test [2] and in test [4] was “inactive” each time.
On to `O=C1CCCC1`, for which the Potency result in test [1], in test [3] and in test [4] was “inactive” throughout.
On to `C=CC(=O)OCCC(=O)O`, for which, in test [1], the Potency is 104 µM (active) and inactive. Further, the Potency result in test [2], in test [4] and in test [5] was “inactive” throughout.
Take `CC(C)(C)c1cc(Cc2cc(C(C)(C)C)c(O)c(C(C)(C)C)c2)cc(C(C)(C)C)c1O`: the Potency entry in test [1], in test [2], in test [4] and in test [5] was “inactive” in each case. Moreover, in test [3], the Potency entry was “inactive and 71 µM (active)”.
Turning to `O=C(OCC1CCC2OC2C1)C1CCC2OC2C1` (configuration not stated), the Potency entry in test [1] and in test [4] was “inactive” throughout. Also, the Potency in test [2] is 71 µM (active).
In the case of `CCNc1ccccc1`, the Potency in test [1] is 25.6 µM (active); in test [3] it was 32.3 µM (active) and inactive. Further, the Potency entry in test [4] was “inactive”.
In the case of `CCOC(=O)n1ccn(C)c1=S`, the Potency entry in test [1] and in test [4] was “inactive” throughout. The Potency in test [3] was 39.9 µM (active) and inactive.
Regarding `C=CCCCCCCCCC(=O)O`, the Potency result in test [1], in test [3] and in test [4] was “inactive” throughout.
Consider `O=c1[nH]cnc2[nH]ncc12`, for which the Potency result in test [1], in test [2], in test [3], in test [4] and in test [5] was “inactive” in each case.
Regarding `CC(C)OC(=O)COc1ccc(Cl)cc1Cl`, the Potency in test [1] is 11.1 µM (active) and 50.2 µM (active); in test [3], 6.23 µM (active) and 63.3 µM (active). The Potency entry in test [4] was “inactive”.
Take `CC(C)OP(=O)(CP(=O)(OC(C)C)OC(C)C)OC(C)C`: the Potency in test [1] was 35.6 µM (active) and inactive. For the same molecule, the Potency entry in test [3] and in test [4] was “inactive” each time.
As to `c1ccc2c(c1)Cc1ccccc1-2`, the Potency result was “inactive and 35.6 µM (active)” in test [1]; 25.6 µM (active) and 7.96 µM (active) in test [3]. Besides, the Potency result in test [4] is “inactive”.
For the molecule `CNC(=O)Oc1ccc2c(c1)[C@]1(C)CCN(C)[C@@H]1N2C`, the Potency in test [1] is 25.2 µM (active) and inactive. For the same molecule, the Potency result in test [3] and in test [4] was “inactive” in each case.
For `OCc1ccccc1`, the Potency in test [1] is 35.1 µM (active). In addition, the Potency entry in test [3] and in test [4] was “inactive” each time.
In the case of `Cc1ccc2ncccc2c1`, the Potency result in test [1] and in test [4] was “inactive” in each case. In addition, in test [3], the Potency was 39.9 µM (active) and inactive.
With `CCCCCCCCCCCC(=O)OC`, the Potency result in test [1], in test [3] and in test [4] was “inactive” throughout.
As for `CC1(C)S[C@@H]2[C@H](NC(=O)COc3ccccc3)C(=O)N2[C@H]1C(=O)O`, the Potency result in test [1], in test [3] and in test [4] was “inactive” in each case.
Consider `NCCNCCN`, for which the Potency entry in test [1], in test [2], in test [4] and in test [5] was “inactive” in each case. Besides, the Potency in test [3] is 71.2 µM (active) and inactive.
As to `CCCCCCCCCCO`, the Potency entry in test [1] and in test [4] was “inactive” throughout. The Potency result in test [3] was “inactive and 31.7 µM (active)”.
Take `O=C1C(c2[nH]c3ccccc3c2O)=Nc2ccccc21`: the Potency result in test [1], in test [4] and in test [5] was “inactive” each time. In addition, the Potency result in test [3] was “inactive and 34.7 µM (active)”.
With `CN(C)c1ccc(O)c2c1C[C@H]1C[C@H]3[C@H](N(C)C)C(=O)C(C(N)=O)=C(O)[C@@]3(O)C(=O)C1=C2O`, the Potency entry in test [1], in test [2], in test [3], in test [4] and in test [5] was “inactive” each time.
As to `Cc1ccc(C(C)C)c(O)c1`, the Potency in test [1] was 71 µM (active) and 34.7 µM (active); in test [3], 31.7 µM (active) and 15.5 µM (active). Also, the Potency result in test [4] is “inactive”.
Regarding `CCCCCCCCCCCCCCCC(=O)OC(C)C`, the Potency entry in test [1], in test [2], in test [3], in test [4] and in test [5] was “inactive” each time.
As to `C=C(C)C(=O)OCC(C)C`, the Potency result in test [1], in test [3] and in test [4] was “inactive” throughout.
With `N#Cc1ccccc1`, the Potency entry in test [1], in test [3] and in test [4] was “inactive” each time.
`COc1ccc(CCC(C)=O)cc1`: the Potency in test [1] is 28.3 µM (active) and inactive; in test [3], 22.4 µM (active) and 20.4 µM (active). The Potency result in test [4] is “inactive”.
For the molecule `COc1ccc(N)c(C)c1`, the Potency in test [1] was 39.8 µM (active) and 39.9 µM (active); in test [2] it was 35.4 µM (active) and 63.3 µM (active); in test [3], 15.8 µM (active) and 12.6 µM (active); in test [5], 31.6 µM (active). Also, the Potency result in test [4] was “inactive”.
Take `CN1C(=O)CC[C@H]1c1cccnc1`: the Potency entry in test [1], in test [3] and in test [4] was “inactive” in each case.
In the case of `O=C(O)CCCCCCCCC(=O)O`, the Potency in test [1] was 50.5 µM (active) and inactive. Also, the Potency result in test [2], in test [4] and in test [5] was “inactive” each time.
`C=C(C)[C@H]1CC=C(C)C(=O)C1`: the Potency result in test [1], in test [2], in test [3], in test [4] and in test [5] was “inactive” each time.
Turning to `CCCCCCCC=O`, the Potency result in test [1], in test [2], in test [3], in test [4] and in test [5] was “inactive” throughout.
In the case of `C=CC(C)CCCC(C)(C)O` (configuration not stated), the Potency result in test [1] was “inactive”. The Potency was 39.8 µM (active) in test [3]; 43.6 µM (active) and inactive in test [4].
With `COc1cc(OC)c(C(=O)CCCN2CCCC2)c(OC)c1`, the Potency result in test [1], in test [3] and in test [4] was “inactive” throughout.

Values taken from PubChem BioAssay (Tox21).
